Rows were chosen to be rich in hits. Some 12% of all compounds tested hit in one or more screens of this group.
SARS PLP yeast – inhibitors of SARS-CoV papain-like protease in yeast; S. cerevisiae expressing SARS-CoV PLpro, growth rescue; Potency, µM (series often up to 32.9 µM), without a hit: top-dose activity, positive = growth rescue, hits mostly activators; actives 0.19% (n = 330,000); AID 485353; also: potency is read from the fitted curve at half-maximal effect; 0% is about no effect; nearly all actives have a fitted effect of over 55% in size
NS1 inh – influenza NS1 inhibition; Potency, µM (top dose mostly 46.1 µM), inactives show at the highest dose activity, positive = more growth; actives 0.4% (n = 270,000); also: potency is read from the fitted curve at half-maximal effect; actives are rising curves; nearly all actives have a fitted effect of over 50% in size
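In this qHTS, NS1 from influenza A is expressed in budding yeast, where it slows growth. Cells are switched from glucose to 2% galactose medium (pH 6.0, -URA), treated with compound, and growth recovery is read at OD600.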
Cycloheximide cs – counter-screen for Shiga toxin inhibitors: cycloheximide protein synthesis inhibition. cell reporter, cycloheximide protein synthesis inhibition counterscreen. actives 12% (n = 300,000). max response, %; in the data active = max response mostly above about 13%, no sharp cut-off; inactive = mostly below about 14%; also: read at 38.3 µM for the half of the compounds with a filed dose; 0% is about no effect
Shiga toxin inh – inhibitors of Shiga toxin in Vero cells. AID 2315. actives 9.2% (n = 290,000). Vero cells, Shiga toxin protein synthesis inhibition reporter. inhibition, % at 38.7 µM; in the data active = inhibition mostly above about 28%, no sharp cut-off; inactive = mostly below about 43%; also: 0% is about no effect
* = called active by the depositor; ? = inconclusive; / = no result given; + = active, no number; [ ] = another dose, or the depositor's remark. Unless noted, calls follow the shape of the full dose curve.

SMILES	SARS PLP yeast	NS1 inh	Cycloheximide cs	Shiga toxin inh
Cc1ccc(C(=O)NCC(=O)Nc2ccncc2)s1	3.1%	7.0%	1.0	-9.4
CCC(C)(C)NC(=O)C(c1ccc(OC)cc1)N(C(=O)CCC(=O)Nc1cc(C)on1)c1ccc2c(c1)OCO2 (stereo unspecified)	5.6%	-9.9%	-6.8	-1.7
N/C(=N\OC(=O)c1cccc(F)c1)c1ccccc1	0.6%	-4.4%	88.3*	92.5*
O=C(NC(=S)NNC(=O)c1ccccc1[N+](=O)[O-])c1ccc(Br)cc1	4.1%	-21.9%	3.4	7.0
CC(=O)N(C)c1ccc(NC(=O)c2ccccc2C(=O)O)cc1	4.1%	0.3%	3.5	7.9
Cc1ccc(-c2nc3ccccc3c(=O)n2O)cc1	4.3%	-79.1%	5.2	19.0
CCc1ccc(-c2ccc3nnc(SC)n3n2)cc1	-12.8%	-4.8%	22.0*	17.4
COc1ccccc1C(=O)NCCSCc1ccccc1Cl	-13.1%	-58.5%	8.1	32.1
CC(C)=CCc1c(O)c(CC=C(C)C)c2c(c1O)C(=O)CC(c1ccc(O)cc1)O2 (stereo unspecified)	-3.6%	-3.4%	2.0	16.9
COc1cc(NC(=O)c2cccs2)c(C(=O)OCC(=O)c2cc(C)n(-c3ccc(F)cc3)c2C)cc1OC	5.1%	10.9%	123.1*	98.0*
O=C(COc1ccc(Cl)cc1)Nc1ccc2[nH]ncc2c1	-3.4%	-7.1%	-2.5	-3.3
c1ccc(Nc2nc(-c3ccccc3)nc3ccccc23)cc1	-6.4%	-104.8%	-3.0	/
COc1ccc(N2CCN(CC(=O)Nc3ccc(C)c(C)c3)CC2)cc1	-5.8%	-14.0%	-3.4	-4.8
Cc1ccc(NC(=O)NNC(=O)c2ccccc2)cc1	-0.2%	1.9%	22.1*	43.9*
COc1cc(C(=O)/C=C/c2cccnc2)c([N+](=O)[O-])cc1OC	3.8%	/	/	/
Cc1ccc(NC(=O)Nc2ccc(Cl)c(Cl)c2)nc1	-0.8%	2.1%	32.3*	70.0*
CCN(C(=O)Cc1c(C(=O)O)[nH]c2ccccc12)c1ccc(OC)cc1	-0.5%	/	-2.0	-1.5
COc1cccc(OCc2nnc(SCC(=O)NCc3ccco3)n2C)c1	-3.3%	6.6%	8.0	-25.7
COc1ccc(-n2c(=O)cc(N3CCN(c4ccccc4)CC3)[nH]c2=O)cc1	-3.7%	10.8%	60.3*	-12.2
c1ccc(-c2ccc(-c3csnn3)cc2)cc1	-1.8%	-3.8%	33.1*	56.6*
CCCn1nnnc1NC(=O)COc1ccc(CC)cc1	-2.7%	-20.2%	1.0	-5.6
COc1ccc(-c2cc(CCCC(=O)NCCc3ccc(OC)cc3OC)no2)cc1	4.1%	-1.9%	11.0	13.9
Cc1ccc(CC(=O)Nc2nc3c(s2)CCCC3)cc1	0.6%	-8.1%	26.0	46.0
CC(=O)N1CCN=C1SCc1cccc(F)c1	-2.4%	-1.4%	-7.6	-3.3
Cc1nc(SCc2ccc(Cl)cc2)ncc1C(=O)O	-3.9%	/	13.9	59.6*
SMILES	SARS PLP yeast	NS1 inh	Cycloheximide cs	Shiga toxin inh
Cn1c(=NC(=O)c2cccc([N+](=O)[O-])c2)sc2ccccc21	1.1%	3.1%	26.9*	118.7*
Cc1ccc(C(=O)c2cccc(N)c2)cc1C	0.6%	/	-10.4	-14.7
Cc1ccc(N2CC(C(=O)N3CCCc4ccccc43)CC2=O)cc1 (stereo unspecified)	3.3%	1.5%	7.5	23.9
O=C(Nc1ccccc1Cl)c1cc(=O)c2ccccc2o1	-3.3%	-11.5%	30.1*	/
Cc1ccc(SCC(c2ccccc2)N2CCN(C)CCC2=O)cc1 (stereo unspecified)	/	/	31.1*	52.4*
Cc1ccc(N/N=C(\C#N)C(=N)N2CCCCCC2)cc1	-1.9%	/	37.3*	94.0*
COC(=O)C(C)n1cnc2c(cnn2-c2ccc(Cl)cc2)c1=O (stereo unspecified)	2.6%	-3.7%	54.3*	69.4*
CC(C)C(NC(=O)c1ccccc1)C(=O)N/N=C\c1ccco1 (stereo unspecified)	-6.3%	11.6%	-3.1	22.7
CS(=O)(=O)c1ccc(Cl)c(NC(=O)COC(=O)c2ccc(F)cc2Cl)c1	-2.0%	-0.5%	9.7	-12.9
CC1CCN(C(=O)CCNC(=O)c2ccccc2Cl)CC1	-1.2%	-6.9%	-3.9	-18.6
CCC1=[N+](CC(=O)c2ccc(C)cc2)CCn2cccc21	-0.8%	9.5%	24.5*	47.7
O=C(CSc1cn(CCNC(=O)c2ccccc2)c2ccccc12)NCc1ccco1	-0.7%	-5.8%	36.1*	52.7*
S=C(NCCc1ccccc1)NN=C1CCCCCC1	0.3%	5.6%	54.3*	78.0*
Cc1cccc(NC(=O)Nc2cccc(F)c2)n1	-16.4%	-45.9%	52.5*	78.7*
O=C(/C=C/c1ccc(Cl)cc1Cl)NCc1ccncc1	5.2%	1.1%	29.8*	57.8
CC1Cc2ccccc2N1C(=O)c1nn(C)cc1Br (stereo unspecified)	-31.8%	-12.3%	9.3*	-1.5
O=C(Nc1ccc(N2C(=O)C3C4C=CC(C4)C3C2=O)cc1Cl)c1cccs1 (stereo unspecified)	0.6%	/	6.4	3.4
c1c2c(cc3sc(N4CCOCC4)nc13)OCO2	-6.6%	-57.6%	42.6*	56.5*
CCCC[C@]12Cc3ccccc3C(O1)c1c(cc(-c3ccccc3)oc1=O)O2	-17.3%[6.58 µM]	-66.8%	12.6	+
CC(=O)Nc1cccc(/C(C)=N/NC(=O)c2ccc(Cl)cc2Cl)c1	-0.1%	1.8%	14.7	33.9
CCc1c(-c2ccccc2)nc2sc3c(c2c1N)CCCC3	-4.7%	-7.5%	19.3*	63.8
O=C(NCC1CCCN1S(=O)(=O)c1ccccc1)c1cccc(Cl)c1 (stereo unspecified)	-5.6%	/	/	/
COc1ccc(S(=O)(=O)N2Cc3ccccc3CC2C(=O)Nc2nccs2)cc1OC (stereo unspecified)	-2.1%	-33.6%	43.3*	91.6*
CCOC(=O)c1c(C)[nH]c(C)c1C(=O)COC(=O)Cc1ccc(OC)c(OC)c1	2.5%	/	/	/
O=S(=O)(c1cnc(Cl)c(Br)c1)N1CCN(c2ncccn2)CC1	1.7%	0.6%	-1.7	-4.9
SMILES	SARS PLP yeast	NS1 inh	Cycloheximide cs	Shiga toxin inh
COC(=O)c1sc(N/N=C/c2ccc(C(C)C)cc2)nc1C	0.6%	22.4%	12.0	53.0*
C=CCOc1ccc(CN(C)C(=O)CNC(=O)c2ccc(-c3ccccc3)cc2)cc1	0.0%	3.2%	5.4	30.3
CCCc1nc2ccccc2c(=O)n1/N=C/c1c(C)[nH]n(-c2ccc(C)cc2)c1=O	0.6%	-65.2%	8.9	11.5
O=C(Nc1ccc(F)cc1F)c1cc(Cl)sc1Cl	0.9%	-2.9%	30.0*	85.9
COc1ccc(OCCCC(=O)OC(C)C(=O)Nc2cccc(C(C)=O)c2)cc1 (stereo unspecified)	1.7%	-14.6%	15.0*	-22.3
Cc1ccc(Nc2nnc(SCn3nnc4ccccc4c3=O)s2)cc1	-7.1%	0.3%	30.9*	116.3*
CCOCCCNC(=O)c1ccc(Br)cc1	1.7%	4.5%	26.5*	57.2
COCCNC(=O)c1cc2ncc(Br)cn2n1	-3.9%	-4.0%	6.8	18.1
O=C(Cc1c(Cl)cccc1Cl)Nc1cccnc1	3.0%	/	-2.2	-13.2
O=C(NCc1ccc(F)cc1)c1cnc(Cl)c(Cl)c1	-1.6%	1.0%	2.1	6.5

Screening results as filed in PubChem BioAssay.
